Measured values: PubChem BioAssay (NCI)
About 83,000 compounds went through this panel and 20% of them were active in at least one assay; those are over-represented in the sample as a whole.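 The test compound was applied at a single concentration to cells in 96-well plates for 48 hours, and percent growth was recorded.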 Active and inactive are the calls of the source. Rule for the calls: active = growth percent below 10; inactive = the rest.

What follows are compounds tested on OVCAR-4 ovarian (assay: NCI-60 one-dose screen, 48 h (100 = growth as untreated, 0 = no growth, -100 = all killed)). Conditions: 10 µM.
In the case of `OCC1OC(n2ccc3c(NO)ncnc32)C(O)C1O` (centres undefined), the growth is reported as -5.14% (active). In the case of `C[C@]12CC[C@@H]3c4ccc(OS(=O)(=O)O)cc4CC[C@H]3[C@@H]1CC[C@@H]2NS(=O)(=O)c1ccc(-c2ccccc2)cc1`, the growth is reported as 66.9% (inactive). In the case of `CCN1CCN(CCC(=O)Nc2cccc(-n3cc(-c4ccncc4)c(-c4ccc(Cl)c(OC)c4)n3)c2)CC1`, the growth is reported as 43.1% (inactive). With `COc1ccc(-c2nnc(SCC(=O)Nc3ccc(C(=O)/C=C/c4ccccc4)cc3)n2-c2ccccc2)cc1OC` the growth was 62.5% (inactive).

Each compound was assayed on SK-OV-3 ovarian in the same assay as above. Conditions: 10 µM.
With `COc1ccc(-c2onc(N)c2-c2cc(OC)c3c(c2)OCO3)cc1` the growth was 38.7% (inactive). In the case of `C[C@]12CC[C@@H]3c4ccc(O)cc4CC[C@H]3[C@@H]1CC[C@@H]2NS(=O)(=O)c1ccc(C(F)(F)F)cc1`, the growth is reported as 86.6% (inactive). `O=C(CSc1nnc(-c2ccc(Cl)cc2)o1)Nc1ccc(C(=O)/C=C/c2ccc(Cl)cc2)cc1` was tested, and the growth was 90.6% (inactive). In the case of `Cc1cc(CCNC=O)c(C)c2c1sc1ccccc12`, the growth is reported as 104% (inactive). With `COc1cc2cc(Oc3ccc(NC(=O)c4ccc(Cl)c(C(F)(F)F)c4)cc3)c(C)nc2cc1OC` the growth was 27.7% (inactive). In the case of `CC(C)(C)c1ccc(S(=O)(=O)N[C@H]2CC[C@H]3[C@@H]4CCc5cc(O)ccc5[C@H]4CC[C@]23C)cc1`, the growth is reported as 87% (inactive). `COc1cc2cc(Oc3ccc(NC(=O)c4cccc(C(F)(F)F)c4)cc3)c(C)nc2cc1OC` was tested, and the growth was 23.4% (inactive). `COc1ccc(/C=C2\CCCC3=C2NC(N)=NC3c2ccc(OC)c(OC)c2)cc1OC` (centres undefined) was tested, and the growth was 44.1% (inactive). With `Cc1c(Cl)cccc1NC(=O)CN1CCOCC1` the growth was 97.1% (inactive). For `CC(C)(C)OC(=O)N1CCc2c(sc3ncnc(N/N=C/c4ccc(Br)cc4)c23)C1`, the growth was 75.7% (inactive). `CCCCc1oc2ccccc2c1C(=O)c1cc(I)c(OCCN(CC)CC)c(I)c1` was tested, and the growth was -38.1% (active). For `CCc1c2c(nc3ccc(OC(=O)N4CCC(N5CCCCC5)CC4)cc13)-c1cc3c(c(=O)n1C2)COC(=O)[C@]3(O)CC`, the growth was 25.9% (inactive). For `NS(=O)(=O)Oc1ccc(-c2ccc3sccc3c2)cc1`, the growth was 108% (inactive). With `O=C(Nc1ccc(OS(=O)(=O)c2ccccc2)cc1)C1CCCCC1` the growth was 95.6% (inactive). With `S=c1cnc2ccccc2[nH]1` the growth was 96% (inactive). In the case of `COc1cc(-c2nn(-c3cccc(NC(=O)NCCNC(=O)c4cccc(C(F)(F)F)c4)c3)cc2-c2ccncc2)ccc1Cl`, the growth is reported as 49.9% (inactive). In the case of `C[C@@H](O)[C@H]1C(=O)N2C(C(=O)O)=C(SCCN=CN)C[C@H]12`, the growth is reported as 2.23% (active). For `CC[C@@H](C(=O)[C@@H](C)[C@@H](O)[C@H](C)[C@@H]1O[C@@H]([C@@H](CC)C(=O)O)CC[C@@H]1C)C1O[C@]2(C=CC(=O)[C@]3(CC[C@@](C)([C@H]4CC[C@](O)(CC)[C@H](C)O4)O3)O2)[C@H](C)C[C@@H]1C` (some centres undefined), the growth was 69.1% (inactive). For `CCC(c1ccc(OC)cc1)C(CC)c1ccc(O)c(CN2CCN(C)CC2)c1` (centres undefined), the growth was 78.7% (inactive). In the case of `COc1ccc(C(=O)N2C=Cc3ccccc3C2C#N)cc1` (centres undefined), the growth is reported as 97.5% (inactive). For `Cc1cc(SC#N)cc(C(C)(C)C)c1O`, the growth was 93.1% (inactive). `COc1ccc(-c2n[nH]nc2-c2cc(OC)c3c(c2OC)OCO3)cc1` was tested, and the growth was 52.7% (inactive). With `CN1C(C(=O)Nc2ccccn2)=C(O)c2sc(Cl)cc2S1(=O)=O` the growth was 104% (inactive). In the case of `Clc1ccc2c(c1)C(N1CCNCC1)=Nc1ccccc1O2`, the growth is reported as 67% (inactive). With `CC(C)(C)c1ccc(S(=O)(=O)N[C@H]2CC[C@H]3[C@@H]4CCc5cc(O)c([N+](=O)[O-])cc5[C@H]4CC[C@]23C)cc1` the growth was 47.7% (inactive). With `COc1cc(-c2csc(NC(=O)Nc3ccc(Cl)c(C(F)(F)F)c3)n2)cc(OC)c1OC` the growth was 2.04% (active). `Brc1ccc2c(c1)-c1ccccc1C1=NCCN12` was tested, and the growth was -3.44% (active). In the case of `CC(C)N(CCOc1cccc(-c2nc3sccn3c2-c2ccnc(S(C)(=O)=O)n2)c1)C(C)C`, the growth is reported as 85.7% (inactive). In the case of `Cc1ccc(/C=C/C(=O)C(=O)/C=C/c2ccc(C)cc2)cc1`, the growth is reported as 109% (inactive). For `O=C(Nc1cc(Cl)cc2c1-c1ccc(Cl)cc1C2O)C(Cl)Cl` (centres undefined), the growth was 102% (inactive). With `COc1cc(Cc2cc(-c3ccccc3)n[nH]c2=O)cc(OC)c1OC` the growth was 71.2% (inactive). `Cc1cc(C(C#N)c2ccc(Cl)cc2)c(Cl)cc1NC(=O)c1cc(I)cc(I)c1O` (centres undefined) was tested, and the growth was 85.2% (inactive). With `C/C=C/C1=CN2C(=O)c3cc(OC4OC(C)C(NC)C(C)(O)C4O)c(C)c(O)c3N=C[C@@H]2C1` (some centres undefined) the growth was 1.76% (active). With `CNC(=O)c1c(I)c(NC(C)=O)c(I)c(C(=O)O)c1I` the growth was 104% (inactive). With `COc1ccc(Nc2cnc3cc(NS(=O)(=O)c4ccc(C)cc4)ccc3n2)cc1` the growth was 88% (inactive). With `COc1cc(-c2nn(-c3ccc(NC(=O)NCCCNC(=O)c4ccccc4)cc3)cc2-c2ccncc2)ccc1Cl` the growth was 23.8% (inactive). With `OCC1OC(n2ccc3c(NO)ncnc32)C(O)C1O` (centres undefined) the growth was 1.15% (active). In the case of `C[C@]12CC[C@@H]3c4ccc(OS(=O)(=O)O)cc4CC[C@H]3[C@@H]1CC[C@@H]2NS(=O)(=O)c1ccc(-c2ccccc2)cc1`, the growth is reported as 91.6% (inactive). For `CCN1CCN(CCC(=O)Nc2cccc(-n3cc(-c4ccncc4)c(-c4ccc(Cl)c(OC)c4)n3)c2)CC1`, the growth was 39.2% (inactive). With `COc1ccc(-c2nnc(SCC(=O)Nc3ccc(C(=O)/C=C/c4ccccc4)cc3)n2-c2ccccc2)cc1OC` the growth was 101% (inactive).
